# Data: ChEMBL document CHEMBL1961873, “Compounds: GSK PKIS; Assays: Nanosyn kinase panel” (2012)
# Columns and labels:
# [1] = biological target: T1, Ephrin type-B receptor 2 (Homo sapiens) (UniProt P29323); details: at 1 µM
# T1 sequence (whole entry): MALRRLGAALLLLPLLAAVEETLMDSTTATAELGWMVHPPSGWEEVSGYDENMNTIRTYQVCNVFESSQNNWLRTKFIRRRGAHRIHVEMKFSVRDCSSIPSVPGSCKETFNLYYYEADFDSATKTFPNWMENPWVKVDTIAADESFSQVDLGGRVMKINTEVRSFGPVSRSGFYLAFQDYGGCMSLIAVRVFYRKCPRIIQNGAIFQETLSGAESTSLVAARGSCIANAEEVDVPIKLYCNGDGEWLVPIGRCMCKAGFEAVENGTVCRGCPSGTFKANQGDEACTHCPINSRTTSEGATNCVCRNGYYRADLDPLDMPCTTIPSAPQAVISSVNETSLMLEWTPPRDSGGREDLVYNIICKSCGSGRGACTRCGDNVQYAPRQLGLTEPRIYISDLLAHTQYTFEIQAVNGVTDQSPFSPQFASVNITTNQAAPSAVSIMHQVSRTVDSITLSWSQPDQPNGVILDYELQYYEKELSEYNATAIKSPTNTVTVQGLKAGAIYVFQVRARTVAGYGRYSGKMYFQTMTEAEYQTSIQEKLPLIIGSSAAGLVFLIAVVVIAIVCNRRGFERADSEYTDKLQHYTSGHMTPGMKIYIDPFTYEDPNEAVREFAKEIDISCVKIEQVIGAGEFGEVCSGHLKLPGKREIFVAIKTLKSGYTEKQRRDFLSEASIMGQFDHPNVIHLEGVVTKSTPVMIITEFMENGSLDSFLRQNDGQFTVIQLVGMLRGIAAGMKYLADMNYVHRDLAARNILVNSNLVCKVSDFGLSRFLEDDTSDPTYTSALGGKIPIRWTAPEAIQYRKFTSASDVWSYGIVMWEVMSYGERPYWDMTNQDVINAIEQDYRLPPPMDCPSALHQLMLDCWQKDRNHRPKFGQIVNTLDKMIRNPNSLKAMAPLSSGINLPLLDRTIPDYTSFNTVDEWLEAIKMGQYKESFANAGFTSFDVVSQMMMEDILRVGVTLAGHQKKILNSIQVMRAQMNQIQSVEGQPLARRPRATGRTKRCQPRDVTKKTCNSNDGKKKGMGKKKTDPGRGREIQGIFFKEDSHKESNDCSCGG
# [2] = biological target: T2, Ephrin type-B receptor 3 (Homo sapiens) (UniProt P54753); details: at 0.1 µM
# T2 sequence (whole entry): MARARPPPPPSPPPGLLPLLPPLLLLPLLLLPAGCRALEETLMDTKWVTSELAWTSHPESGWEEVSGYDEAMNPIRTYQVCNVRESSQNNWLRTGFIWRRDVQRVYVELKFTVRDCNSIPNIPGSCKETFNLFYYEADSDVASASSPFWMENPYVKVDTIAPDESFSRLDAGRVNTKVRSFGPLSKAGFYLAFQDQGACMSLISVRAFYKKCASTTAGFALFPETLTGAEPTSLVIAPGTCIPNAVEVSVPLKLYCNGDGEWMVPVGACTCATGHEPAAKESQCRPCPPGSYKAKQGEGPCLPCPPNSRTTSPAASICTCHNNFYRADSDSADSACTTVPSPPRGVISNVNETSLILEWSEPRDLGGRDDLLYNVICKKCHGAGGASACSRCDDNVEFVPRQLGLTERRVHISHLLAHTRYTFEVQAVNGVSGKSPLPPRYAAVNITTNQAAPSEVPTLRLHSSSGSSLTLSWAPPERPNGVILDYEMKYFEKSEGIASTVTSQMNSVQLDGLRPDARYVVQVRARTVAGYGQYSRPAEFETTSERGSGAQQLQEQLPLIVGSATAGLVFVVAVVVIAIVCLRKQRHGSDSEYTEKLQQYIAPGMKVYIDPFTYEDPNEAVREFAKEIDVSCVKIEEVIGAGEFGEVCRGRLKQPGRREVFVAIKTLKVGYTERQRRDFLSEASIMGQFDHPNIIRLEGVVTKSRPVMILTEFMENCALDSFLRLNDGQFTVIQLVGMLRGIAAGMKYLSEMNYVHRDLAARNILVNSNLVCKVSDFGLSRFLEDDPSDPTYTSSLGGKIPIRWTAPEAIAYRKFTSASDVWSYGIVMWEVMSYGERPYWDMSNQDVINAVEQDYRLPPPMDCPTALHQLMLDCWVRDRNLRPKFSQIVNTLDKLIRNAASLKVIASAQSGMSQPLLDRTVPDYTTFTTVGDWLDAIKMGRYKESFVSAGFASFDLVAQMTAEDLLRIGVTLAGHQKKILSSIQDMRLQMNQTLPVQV
# [3] = biological target: T2, Ephrin type-B receptor 3 (Homo sapiens); details: at 1 µM
# [4] = biological target: T3, Ephrin type-B receptor 4 (Homo sapiens) (UniProt P54760); details: at 0.1 µM
# T3 sequence (whole entry): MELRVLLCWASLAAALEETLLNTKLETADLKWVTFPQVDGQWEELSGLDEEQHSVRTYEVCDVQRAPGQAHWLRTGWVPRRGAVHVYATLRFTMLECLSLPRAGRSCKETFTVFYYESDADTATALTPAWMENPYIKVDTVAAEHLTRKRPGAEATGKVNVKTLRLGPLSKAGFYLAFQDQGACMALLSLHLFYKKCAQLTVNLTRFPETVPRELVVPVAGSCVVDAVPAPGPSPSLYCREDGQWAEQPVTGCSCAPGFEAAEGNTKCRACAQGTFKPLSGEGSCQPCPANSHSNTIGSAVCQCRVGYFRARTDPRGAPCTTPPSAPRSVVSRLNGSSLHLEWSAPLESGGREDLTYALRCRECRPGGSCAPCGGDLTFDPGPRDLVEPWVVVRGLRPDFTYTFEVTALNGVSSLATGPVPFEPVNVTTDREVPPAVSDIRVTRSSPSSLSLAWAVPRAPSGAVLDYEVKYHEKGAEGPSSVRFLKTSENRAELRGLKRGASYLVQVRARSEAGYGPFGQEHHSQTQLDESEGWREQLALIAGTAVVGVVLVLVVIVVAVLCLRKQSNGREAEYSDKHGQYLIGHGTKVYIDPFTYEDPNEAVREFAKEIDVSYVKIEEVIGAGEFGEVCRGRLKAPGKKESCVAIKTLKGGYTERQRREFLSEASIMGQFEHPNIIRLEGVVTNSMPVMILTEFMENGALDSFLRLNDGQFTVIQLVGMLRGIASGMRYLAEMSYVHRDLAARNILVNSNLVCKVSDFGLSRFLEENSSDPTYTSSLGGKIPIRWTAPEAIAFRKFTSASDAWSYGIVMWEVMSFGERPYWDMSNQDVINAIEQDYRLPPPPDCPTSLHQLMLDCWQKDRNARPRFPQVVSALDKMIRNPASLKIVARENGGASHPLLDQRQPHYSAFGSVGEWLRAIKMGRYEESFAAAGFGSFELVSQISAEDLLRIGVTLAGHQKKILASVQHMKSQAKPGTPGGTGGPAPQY
# [5] = biological target: T3, Ephrin type-B receptor 4 (Homo sapiens); details: at 1 µM
# [6] = biological target: Receptor tyrosine-protein kinase erbB-2 (Homo sapiens) (UniProt P04626); details: at 0.1 µM
# Chain of Receptor tyrosine-protein kinase erbB-2 (Homo sapiens) (P04626 whole entry): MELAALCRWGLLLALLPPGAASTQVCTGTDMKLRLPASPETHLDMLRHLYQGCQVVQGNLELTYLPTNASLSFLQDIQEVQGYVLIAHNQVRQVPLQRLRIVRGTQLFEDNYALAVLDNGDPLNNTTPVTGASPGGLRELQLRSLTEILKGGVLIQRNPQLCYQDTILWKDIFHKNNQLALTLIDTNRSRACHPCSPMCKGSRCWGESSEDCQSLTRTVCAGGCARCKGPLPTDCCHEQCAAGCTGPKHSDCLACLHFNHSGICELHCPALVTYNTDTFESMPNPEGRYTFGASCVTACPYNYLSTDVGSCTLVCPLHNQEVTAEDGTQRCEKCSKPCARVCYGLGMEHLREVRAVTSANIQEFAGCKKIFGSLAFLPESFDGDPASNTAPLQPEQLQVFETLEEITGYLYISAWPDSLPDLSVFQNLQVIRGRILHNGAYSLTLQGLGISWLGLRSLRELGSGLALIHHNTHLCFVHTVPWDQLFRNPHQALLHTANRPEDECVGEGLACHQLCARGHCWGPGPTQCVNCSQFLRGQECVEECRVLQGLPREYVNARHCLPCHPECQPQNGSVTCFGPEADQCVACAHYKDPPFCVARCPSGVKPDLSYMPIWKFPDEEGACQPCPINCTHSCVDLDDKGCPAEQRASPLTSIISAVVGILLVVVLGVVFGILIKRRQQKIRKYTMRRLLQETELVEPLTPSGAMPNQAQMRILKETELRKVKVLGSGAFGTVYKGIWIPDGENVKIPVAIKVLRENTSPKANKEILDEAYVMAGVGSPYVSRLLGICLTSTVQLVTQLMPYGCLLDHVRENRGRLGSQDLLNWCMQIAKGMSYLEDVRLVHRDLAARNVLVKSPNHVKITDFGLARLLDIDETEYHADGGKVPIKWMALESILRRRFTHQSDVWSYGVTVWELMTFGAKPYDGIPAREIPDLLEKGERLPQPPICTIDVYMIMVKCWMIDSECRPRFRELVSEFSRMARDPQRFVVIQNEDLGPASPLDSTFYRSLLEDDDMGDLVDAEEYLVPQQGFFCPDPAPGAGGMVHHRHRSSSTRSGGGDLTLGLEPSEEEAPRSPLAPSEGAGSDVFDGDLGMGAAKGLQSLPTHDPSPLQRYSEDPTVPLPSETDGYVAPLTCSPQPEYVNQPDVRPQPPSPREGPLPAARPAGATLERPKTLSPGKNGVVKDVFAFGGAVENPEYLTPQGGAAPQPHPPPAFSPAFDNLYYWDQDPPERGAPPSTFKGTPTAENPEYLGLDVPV
# [7] = biological target: Receptor tyrosine-protein kinase erbB-2 (Homo sapiens) (UniProt P04626); details: at 1 µM
# [8] = biological target: Receptor tyrosine-protein kinase erbB-4 (Homo sapiens) (UniProt Q15303); details: at 0.1 µM
# [9] = biological target: Receptor tyrosine-protein kinase erbB-4 (Homo sapiens) (UniProt Q15303); details: at 1 µM
# [10] = biological target: Tyrosine-protein kinase Fer (Homo sapiens) (UniProt P16591); details: at 0.1 µM
# Chain of Tyrosine-protein kinase Fer (Homo sapiens) (P16591 whole entry, looked up): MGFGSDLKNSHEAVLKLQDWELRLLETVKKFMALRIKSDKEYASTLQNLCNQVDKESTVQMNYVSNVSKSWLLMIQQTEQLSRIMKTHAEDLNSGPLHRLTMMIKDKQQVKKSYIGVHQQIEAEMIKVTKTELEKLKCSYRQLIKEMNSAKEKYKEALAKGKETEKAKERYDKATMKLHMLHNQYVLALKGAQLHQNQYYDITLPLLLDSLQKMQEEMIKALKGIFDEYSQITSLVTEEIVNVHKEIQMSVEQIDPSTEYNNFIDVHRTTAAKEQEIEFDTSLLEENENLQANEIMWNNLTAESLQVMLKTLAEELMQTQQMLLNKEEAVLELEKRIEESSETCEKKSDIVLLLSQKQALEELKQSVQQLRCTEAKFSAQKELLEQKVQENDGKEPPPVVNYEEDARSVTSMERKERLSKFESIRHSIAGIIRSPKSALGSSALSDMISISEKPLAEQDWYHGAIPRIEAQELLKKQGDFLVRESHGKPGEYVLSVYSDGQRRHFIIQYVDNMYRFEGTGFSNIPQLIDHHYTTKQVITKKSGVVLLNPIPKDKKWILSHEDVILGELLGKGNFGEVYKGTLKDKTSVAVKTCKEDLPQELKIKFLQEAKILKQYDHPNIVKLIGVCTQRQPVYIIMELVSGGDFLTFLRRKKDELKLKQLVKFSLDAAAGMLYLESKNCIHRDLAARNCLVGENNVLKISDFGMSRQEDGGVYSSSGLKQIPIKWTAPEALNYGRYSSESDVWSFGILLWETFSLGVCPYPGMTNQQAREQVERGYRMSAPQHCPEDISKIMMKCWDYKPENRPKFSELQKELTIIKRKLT
# [11] = biological target: Tyrosine-protein kinase Fer (Homo sapiens) (UniProt P16591); details: at 1 µM
# [12] = biological target: Tyrosine-protein kinase Fes/Fps (Homo sapiens) (UniProt P07332); details: at 0.1 µM
# Chain of Tyrosine-protein kinase Fes/Fps (Homo sapiens) (P07332 whole entry): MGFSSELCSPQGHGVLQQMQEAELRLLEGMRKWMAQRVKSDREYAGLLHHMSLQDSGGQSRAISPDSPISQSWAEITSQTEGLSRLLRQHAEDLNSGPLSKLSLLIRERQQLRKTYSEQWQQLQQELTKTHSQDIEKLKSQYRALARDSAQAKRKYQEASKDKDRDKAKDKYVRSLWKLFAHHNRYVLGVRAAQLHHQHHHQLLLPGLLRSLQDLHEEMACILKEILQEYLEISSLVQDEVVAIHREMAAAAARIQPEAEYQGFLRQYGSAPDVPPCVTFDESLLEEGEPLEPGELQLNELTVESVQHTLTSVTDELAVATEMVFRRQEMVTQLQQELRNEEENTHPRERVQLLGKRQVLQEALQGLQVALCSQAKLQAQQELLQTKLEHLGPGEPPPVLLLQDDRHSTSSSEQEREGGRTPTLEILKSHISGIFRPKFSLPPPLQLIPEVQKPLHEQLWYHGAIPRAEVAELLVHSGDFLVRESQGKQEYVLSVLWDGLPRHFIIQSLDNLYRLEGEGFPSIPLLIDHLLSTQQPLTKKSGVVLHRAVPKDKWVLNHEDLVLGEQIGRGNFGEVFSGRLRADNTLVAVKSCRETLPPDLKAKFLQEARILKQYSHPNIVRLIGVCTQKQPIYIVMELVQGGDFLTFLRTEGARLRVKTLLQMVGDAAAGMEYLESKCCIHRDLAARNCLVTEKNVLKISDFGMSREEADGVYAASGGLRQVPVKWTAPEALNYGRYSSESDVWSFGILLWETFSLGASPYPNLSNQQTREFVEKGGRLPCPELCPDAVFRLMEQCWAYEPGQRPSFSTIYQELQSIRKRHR
# [13] = biological target: Tyrosine-protein kinase Fes/Fps (Homo sapiens) (UniProt P07332); details: at 1 µM
# [14] = biological target: Fibroblast growth factor receptor 1 (Homo sapiens) (UniProt P11362); details: at 0.1 µM
# [15] = biological target: Fibroblast growth factor receptor 1 (Homo sapiens) (UniProt P11362); details: at 1 µM
# [16] = biological target: Fibroblast growth factor receptor 2 (Homo sapiens) (UniProt P21802); details: at 0.1 µM
# Chain of Fibroblast growth factor receptor 2 (Homo sapiens) (P21802 22-821 limits assumed): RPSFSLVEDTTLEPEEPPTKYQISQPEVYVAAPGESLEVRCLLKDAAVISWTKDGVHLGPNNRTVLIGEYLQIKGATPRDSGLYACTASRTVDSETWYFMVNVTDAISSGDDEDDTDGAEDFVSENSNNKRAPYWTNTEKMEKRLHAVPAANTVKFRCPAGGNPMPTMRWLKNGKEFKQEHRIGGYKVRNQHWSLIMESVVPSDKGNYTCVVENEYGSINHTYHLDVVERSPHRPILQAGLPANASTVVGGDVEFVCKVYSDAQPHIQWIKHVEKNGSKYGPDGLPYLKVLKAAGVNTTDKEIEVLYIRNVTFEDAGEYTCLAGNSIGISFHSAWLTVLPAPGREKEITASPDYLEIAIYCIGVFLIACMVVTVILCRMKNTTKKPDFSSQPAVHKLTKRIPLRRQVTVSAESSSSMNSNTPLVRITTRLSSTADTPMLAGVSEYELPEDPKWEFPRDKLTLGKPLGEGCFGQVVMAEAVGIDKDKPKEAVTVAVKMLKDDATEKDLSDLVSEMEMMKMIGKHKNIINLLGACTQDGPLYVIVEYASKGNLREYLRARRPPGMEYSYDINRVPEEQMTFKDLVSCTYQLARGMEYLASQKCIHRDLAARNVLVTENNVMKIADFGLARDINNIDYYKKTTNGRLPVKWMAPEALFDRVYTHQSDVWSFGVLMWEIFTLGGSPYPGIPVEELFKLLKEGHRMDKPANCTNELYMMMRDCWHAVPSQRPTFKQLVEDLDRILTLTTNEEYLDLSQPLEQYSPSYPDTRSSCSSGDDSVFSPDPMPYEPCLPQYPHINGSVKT
# [17] = biological target: Fibroblast growth factor receptor 2 (Homo sapiens) (UniProt P21802); details: at 1 µM
# [18] = biological target: Fibroblast growth factor receptor 3 (Homo sapiens) (UniProt P22607); details: at 0.1 µM
# Chain of Fibroblast growth factor receptor 3 (Homo sapiens) (P22607 23-806 limits assumed): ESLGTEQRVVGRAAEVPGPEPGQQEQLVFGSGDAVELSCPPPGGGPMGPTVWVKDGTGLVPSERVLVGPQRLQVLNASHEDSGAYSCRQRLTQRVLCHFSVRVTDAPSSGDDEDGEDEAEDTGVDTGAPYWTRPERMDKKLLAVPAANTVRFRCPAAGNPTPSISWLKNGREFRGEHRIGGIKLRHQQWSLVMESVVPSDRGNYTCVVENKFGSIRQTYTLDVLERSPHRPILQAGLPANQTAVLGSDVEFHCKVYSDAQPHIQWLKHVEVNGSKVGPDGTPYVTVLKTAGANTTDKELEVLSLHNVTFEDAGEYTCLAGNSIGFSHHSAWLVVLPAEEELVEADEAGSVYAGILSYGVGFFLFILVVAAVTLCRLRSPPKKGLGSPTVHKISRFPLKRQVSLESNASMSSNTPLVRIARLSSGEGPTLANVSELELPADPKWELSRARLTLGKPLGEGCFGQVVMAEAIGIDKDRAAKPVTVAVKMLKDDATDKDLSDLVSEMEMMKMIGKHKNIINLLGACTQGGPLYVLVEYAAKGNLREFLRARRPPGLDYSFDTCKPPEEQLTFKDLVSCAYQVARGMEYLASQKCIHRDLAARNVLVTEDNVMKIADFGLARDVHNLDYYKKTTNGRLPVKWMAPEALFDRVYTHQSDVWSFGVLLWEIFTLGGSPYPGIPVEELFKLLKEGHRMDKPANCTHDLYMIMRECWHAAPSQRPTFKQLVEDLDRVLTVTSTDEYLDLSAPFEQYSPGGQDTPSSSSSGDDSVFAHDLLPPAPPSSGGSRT
# [19] = biological target: Fibroblast growth factor receptor 3 (Homo sapiens) (UniProt P22607); details: at 1 µM
# [20] = biological target: Fibroblast growth factor receptor 4 (Homo sapiens) (UniProt P22455); details: at 0.1 µM;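 note: values are mean percent inhibition of FGFR4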
SMILES,inhibition [1],inhibition [2],inhibition [3],inhibition [4],inhibition [5],inhibition [6],inhibition [7],inhibition [8],inhibition [9],inhibition [10],inhibition [11],inhibition [12],inhibition [13],inhibition [14],inhibition [15],inhibition [16],inhibition [17],inhibition [18],inhibition [19],inhibition [20]
Cc1cccc(-c2n[nH]cc2-c2ccc3ncccc3n2)n1,5.67%,2.71%,1.95%,-0.2%,2.61%,1.42%,-0.81%,2.27%,4%,0.04%,0.01%,0.45%,-0.18%,-0.21%,8.38%,0.62%,5.35%,1.61%,4.89%,3.49%
COc1cc(C)c(NC(=O)CN(C)C)cc1Nc1nc(Nc2cccc(F)c2C(N)=O)c2cc[nH]c2n1,8.75%,4.52%,0.2%,2.62%,1.31%,0.48%,-0.4%,10.4%,32.1%,81.8%,86.8%,76.1%,89%,0.49%,1.43%,0.12%,4.39%,2.37%,1.03%,-1.04%
